Data as given in ChEMBL document CHEMBL1961873, “Compounds: GSK PKIS; Assays: Nanosyn kinase panel” (2012).

Experiments:
[1] = target: T1, Mitogen-activated protein kinase 12 (Homo sapiens) (UniProt P53778); conditions: at 1 µM;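 also: values are averaged p38gamma kinase inhibition readings, compounds tested at 1 µM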
T1 sequence (whole entry): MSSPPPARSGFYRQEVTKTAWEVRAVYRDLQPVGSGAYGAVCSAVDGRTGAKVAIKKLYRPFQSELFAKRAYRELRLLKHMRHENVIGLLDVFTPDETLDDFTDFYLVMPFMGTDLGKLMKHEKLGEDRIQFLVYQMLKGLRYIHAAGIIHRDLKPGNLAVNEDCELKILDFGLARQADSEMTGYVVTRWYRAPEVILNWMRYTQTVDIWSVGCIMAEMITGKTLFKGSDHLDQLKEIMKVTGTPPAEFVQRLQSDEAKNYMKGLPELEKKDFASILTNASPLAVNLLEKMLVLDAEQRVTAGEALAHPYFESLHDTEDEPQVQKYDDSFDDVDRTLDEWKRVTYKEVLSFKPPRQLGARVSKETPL

[2] = target: SRSF protein kinase 1 (Homo sapiens) (UniProt Q96SB4); conditions: at 0.1 µM
Sequence of SRSF protein kinase 1 (Homo sapiens) (Q96SB4 whole entry, canonical isoform): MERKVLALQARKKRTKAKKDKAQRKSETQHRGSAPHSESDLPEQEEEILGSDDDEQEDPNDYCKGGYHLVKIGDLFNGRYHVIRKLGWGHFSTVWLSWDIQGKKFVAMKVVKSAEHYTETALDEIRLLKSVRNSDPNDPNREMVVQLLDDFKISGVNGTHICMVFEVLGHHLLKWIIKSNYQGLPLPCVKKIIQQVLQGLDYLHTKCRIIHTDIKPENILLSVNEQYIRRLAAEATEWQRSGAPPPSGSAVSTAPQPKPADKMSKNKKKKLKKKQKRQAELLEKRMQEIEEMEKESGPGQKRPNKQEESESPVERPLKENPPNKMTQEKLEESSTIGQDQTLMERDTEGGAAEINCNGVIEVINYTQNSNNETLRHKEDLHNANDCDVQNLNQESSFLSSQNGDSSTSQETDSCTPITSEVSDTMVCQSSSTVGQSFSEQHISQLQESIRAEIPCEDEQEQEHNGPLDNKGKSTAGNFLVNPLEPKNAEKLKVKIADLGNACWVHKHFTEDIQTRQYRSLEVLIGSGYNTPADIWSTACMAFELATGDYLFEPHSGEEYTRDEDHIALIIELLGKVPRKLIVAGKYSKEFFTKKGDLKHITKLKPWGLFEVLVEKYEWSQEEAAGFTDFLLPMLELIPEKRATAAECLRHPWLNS

[3] = target: SRSF protein kinase 1 (Homo sapiens) (UniProt Q96SB4); conditions: at 1 µM
[4] = target: Phosphatidylinositol 4,5-bisphosphate 3-kinase catalytic subunit alpha isoform (Homo sapiens) (UniProt P42336); conditions: at 0.1 µM
Sequence of Phosphatidylinositol 4,5-bisphosphate 3-kinase catalytic subunit alpha isoform (Homo sapiens) (P42336 whole entry, canonical isoform): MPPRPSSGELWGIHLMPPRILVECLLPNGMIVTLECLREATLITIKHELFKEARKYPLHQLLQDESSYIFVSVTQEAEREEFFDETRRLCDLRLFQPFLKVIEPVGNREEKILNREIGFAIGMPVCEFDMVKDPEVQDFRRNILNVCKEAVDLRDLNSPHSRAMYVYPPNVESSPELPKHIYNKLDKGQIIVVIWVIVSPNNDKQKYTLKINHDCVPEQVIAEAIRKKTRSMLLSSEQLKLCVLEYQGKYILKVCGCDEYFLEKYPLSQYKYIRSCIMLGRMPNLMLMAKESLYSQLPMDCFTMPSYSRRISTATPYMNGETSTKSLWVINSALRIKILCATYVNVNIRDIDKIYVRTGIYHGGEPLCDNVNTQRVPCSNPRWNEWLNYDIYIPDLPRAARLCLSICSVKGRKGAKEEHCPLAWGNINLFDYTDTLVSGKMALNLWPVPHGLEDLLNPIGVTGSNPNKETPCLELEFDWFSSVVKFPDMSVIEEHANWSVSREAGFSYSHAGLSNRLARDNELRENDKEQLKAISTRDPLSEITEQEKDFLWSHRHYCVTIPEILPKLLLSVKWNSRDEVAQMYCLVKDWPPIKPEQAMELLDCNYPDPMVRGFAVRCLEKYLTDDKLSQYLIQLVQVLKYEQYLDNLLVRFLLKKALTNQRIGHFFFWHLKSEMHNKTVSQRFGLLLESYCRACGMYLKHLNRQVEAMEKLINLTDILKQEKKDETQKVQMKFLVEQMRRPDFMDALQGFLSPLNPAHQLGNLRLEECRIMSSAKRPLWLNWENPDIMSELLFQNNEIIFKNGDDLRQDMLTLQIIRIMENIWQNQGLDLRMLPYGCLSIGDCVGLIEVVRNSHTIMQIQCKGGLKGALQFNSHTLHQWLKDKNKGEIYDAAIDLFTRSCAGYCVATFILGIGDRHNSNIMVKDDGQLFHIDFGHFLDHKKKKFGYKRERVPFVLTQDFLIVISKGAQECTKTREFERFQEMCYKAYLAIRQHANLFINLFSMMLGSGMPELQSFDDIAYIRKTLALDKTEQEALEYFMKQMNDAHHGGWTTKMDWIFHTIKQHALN

[5] = target: Phosphatidylinositol 4,5-bisphosphate 3-kinase catalytic subunit alpha isoform (Homo sapiens) (UniProt P42336); conditions: at 1 µM
[6] = target: T2, Phosphatidylinositol 4,5-bisphosphate 3-kinase catalytic subunit delta isoform (Homo sapiens) (UniProt O00329); conditions: at 0.1 µM
T2 sequence (whole entry): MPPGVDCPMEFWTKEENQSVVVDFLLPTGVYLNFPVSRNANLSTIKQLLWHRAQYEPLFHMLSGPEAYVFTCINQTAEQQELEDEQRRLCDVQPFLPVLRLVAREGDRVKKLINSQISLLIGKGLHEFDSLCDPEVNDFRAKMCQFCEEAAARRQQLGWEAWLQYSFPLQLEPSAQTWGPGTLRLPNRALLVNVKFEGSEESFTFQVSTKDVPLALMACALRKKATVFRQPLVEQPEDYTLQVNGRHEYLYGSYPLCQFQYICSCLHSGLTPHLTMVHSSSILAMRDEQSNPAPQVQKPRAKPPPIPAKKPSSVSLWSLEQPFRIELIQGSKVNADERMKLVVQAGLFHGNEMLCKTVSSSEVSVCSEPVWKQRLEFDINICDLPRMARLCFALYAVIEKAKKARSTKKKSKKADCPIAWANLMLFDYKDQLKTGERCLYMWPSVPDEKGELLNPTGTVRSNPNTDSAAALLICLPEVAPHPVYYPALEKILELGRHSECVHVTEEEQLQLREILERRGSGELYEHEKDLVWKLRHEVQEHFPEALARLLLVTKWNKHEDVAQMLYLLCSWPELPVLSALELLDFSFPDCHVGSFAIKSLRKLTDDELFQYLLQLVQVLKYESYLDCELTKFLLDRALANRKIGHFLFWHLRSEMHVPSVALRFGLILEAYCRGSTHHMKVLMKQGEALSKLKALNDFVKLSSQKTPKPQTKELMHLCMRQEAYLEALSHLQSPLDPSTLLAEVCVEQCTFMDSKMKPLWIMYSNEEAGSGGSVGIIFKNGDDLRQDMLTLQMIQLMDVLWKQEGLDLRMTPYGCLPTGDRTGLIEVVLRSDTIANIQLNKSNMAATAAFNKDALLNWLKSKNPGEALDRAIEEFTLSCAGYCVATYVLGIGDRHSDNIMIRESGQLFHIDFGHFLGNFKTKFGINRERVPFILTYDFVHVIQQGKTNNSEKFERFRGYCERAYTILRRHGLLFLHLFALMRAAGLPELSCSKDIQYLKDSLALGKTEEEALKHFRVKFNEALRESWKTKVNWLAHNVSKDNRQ

[7] = target: T2, Phosphatidylinositol 4,5-bisphosphate 3-kinase catalytic subunit delta isoform (Homo sapiens); conditions: at 1 µM
[8] = target: Phosphatidylinositol 4-kinase beta (Homo sapiens) (UniProt Q9UBF8); conditions: at 0.1 µM
Sequence of Phosphatidylinositol 4-kinase beta (Homo sapiens) (Q9UBF8 2-816 limits assumed): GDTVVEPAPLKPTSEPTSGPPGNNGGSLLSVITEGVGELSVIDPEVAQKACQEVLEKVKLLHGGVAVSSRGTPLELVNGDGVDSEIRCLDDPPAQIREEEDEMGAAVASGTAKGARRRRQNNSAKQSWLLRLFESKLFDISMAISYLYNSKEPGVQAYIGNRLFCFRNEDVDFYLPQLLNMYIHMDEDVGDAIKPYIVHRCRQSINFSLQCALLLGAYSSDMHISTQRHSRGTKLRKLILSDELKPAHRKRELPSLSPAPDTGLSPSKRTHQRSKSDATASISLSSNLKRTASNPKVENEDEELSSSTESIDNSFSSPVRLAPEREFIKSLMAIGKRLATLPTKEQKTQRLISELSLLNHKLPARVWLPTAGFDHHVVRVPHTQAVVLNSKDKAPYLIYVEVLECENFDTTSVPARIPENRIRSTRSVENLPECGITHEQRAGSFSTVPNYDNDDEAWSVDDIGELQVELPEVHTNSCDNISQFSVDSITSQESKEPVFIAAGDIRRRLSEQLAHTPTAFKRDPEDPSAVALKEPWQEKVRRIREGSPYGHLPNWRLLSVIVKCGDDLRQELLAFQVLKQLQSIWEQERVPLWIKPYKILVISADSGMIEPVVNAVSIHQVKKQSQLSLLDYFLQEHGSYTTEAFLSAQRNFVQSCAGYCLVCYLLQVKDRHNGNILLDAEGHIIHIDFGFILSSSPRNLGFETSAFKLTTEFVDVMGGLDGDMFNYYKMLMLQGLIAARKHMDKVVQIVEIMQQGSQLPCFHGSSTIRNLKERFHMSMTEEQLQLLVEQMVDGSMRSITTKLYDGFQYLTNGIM

[9] = target: Phosphatidylinositol 4-kinase beta (Homo sapiens) (UniProt Q9UBF8); conditions: at 1 µM
[10] = target: Sphingosine kinase 1 (Homo sapiens) (UniProt Q9NYA1); conditions: at 0.1 µM
Sequence of Sphingosine kinase 1 (Homo sapiens) (Q9NYA1 whole entry): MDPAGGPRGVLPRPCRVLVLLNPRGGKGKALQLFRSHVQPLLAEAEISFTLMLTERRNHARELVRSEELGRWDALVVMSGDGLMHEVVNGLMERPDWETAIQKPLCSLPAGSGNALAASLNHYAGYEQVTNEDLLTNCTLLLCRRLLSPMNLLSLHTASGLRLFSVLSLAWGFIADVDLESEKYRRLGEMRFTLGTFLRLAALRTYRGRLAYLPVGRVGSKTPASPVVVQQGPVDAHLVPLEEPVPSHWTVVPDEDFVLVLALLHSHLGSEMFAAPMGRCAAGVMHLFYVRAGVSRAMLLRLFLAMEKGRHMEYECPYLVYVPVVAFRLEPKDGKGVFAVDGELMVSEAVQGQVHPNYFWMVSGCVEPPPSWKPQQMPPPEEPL

[11] = target: Sphingosine kinase 1 (Homo sapiens) (UniProt Q9NYA1); conditions: at 1 µM
[12] = target: T3, Sphingosine kinase 2 (Homo sapiens) (UniProt Q9NRA0); conditions: at 0.1 µM
T3 sequence (whole entry): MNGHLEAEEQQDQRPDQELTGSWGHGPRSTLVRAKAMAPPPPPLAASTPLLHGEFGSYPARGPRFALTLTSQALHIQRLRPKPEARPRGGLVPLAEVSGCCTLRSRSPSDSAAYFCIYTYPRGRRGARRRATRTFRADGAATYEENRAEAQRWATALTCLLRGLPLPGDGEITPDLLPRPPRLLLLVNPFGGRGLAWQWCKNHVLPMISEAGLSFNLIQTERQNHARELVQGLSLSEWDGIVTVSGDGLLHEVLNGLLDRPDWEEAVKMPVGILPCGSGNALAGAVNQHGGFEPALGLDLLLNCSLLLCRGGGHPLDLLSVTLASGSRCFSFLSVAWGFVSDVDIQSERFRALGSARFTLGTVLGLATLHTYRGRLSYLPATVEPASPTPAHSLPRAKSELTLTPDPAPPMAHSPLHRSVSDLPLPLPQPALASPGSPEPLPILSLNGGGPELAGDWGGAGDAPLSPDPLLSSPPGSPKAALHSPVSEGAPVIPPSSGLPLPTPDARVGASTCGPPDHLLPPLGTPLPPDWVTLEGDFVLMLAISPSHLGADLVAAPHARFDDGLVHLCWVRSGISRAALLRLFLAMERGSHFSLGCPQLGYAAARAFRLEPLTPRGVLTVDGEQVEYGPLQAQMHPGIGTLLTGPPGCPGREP

[13] = target: T3, Sphingosine kinase 2 (Homo sapiens); conditions: at 1 µM
[14] = target: Casein kinase II subunit alpha (Homo sapiens) (UniProt P68400); conditions: at 0.1 µM
Sequence of Casein kinase II subunit alpha (Homo sapiens) (P68400 whole entry, looked up): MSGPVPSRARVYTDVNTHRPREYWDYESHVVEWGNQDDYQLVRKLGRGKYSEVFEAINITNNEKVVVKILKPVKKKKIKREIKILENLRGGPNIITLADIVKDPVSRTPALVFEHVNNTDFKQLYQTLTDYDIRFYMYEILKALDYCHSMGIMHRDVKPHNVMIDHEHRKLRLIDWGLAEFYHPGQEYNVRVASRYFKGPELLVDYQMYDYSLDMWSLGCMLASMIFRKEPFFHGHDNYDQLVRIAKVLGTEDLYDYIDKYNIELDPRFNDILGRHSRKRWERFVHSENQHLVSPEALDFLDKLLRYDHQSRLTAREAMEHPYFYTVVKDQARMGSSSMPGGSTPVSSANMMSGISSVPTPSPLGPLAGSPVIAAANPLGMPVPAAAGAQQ

[15] = target: Casein kinase II subunit alpha (Homo sapiens) (UniProt P68400); conditions: at 1 µM
[16] = target: T4, Inhibitor of nuclear factor kappa-B kinase subunit alpha (Homo sapiens) (UniProt O15111); conditions: at 0.1 µM
T4 sequence (whole entry): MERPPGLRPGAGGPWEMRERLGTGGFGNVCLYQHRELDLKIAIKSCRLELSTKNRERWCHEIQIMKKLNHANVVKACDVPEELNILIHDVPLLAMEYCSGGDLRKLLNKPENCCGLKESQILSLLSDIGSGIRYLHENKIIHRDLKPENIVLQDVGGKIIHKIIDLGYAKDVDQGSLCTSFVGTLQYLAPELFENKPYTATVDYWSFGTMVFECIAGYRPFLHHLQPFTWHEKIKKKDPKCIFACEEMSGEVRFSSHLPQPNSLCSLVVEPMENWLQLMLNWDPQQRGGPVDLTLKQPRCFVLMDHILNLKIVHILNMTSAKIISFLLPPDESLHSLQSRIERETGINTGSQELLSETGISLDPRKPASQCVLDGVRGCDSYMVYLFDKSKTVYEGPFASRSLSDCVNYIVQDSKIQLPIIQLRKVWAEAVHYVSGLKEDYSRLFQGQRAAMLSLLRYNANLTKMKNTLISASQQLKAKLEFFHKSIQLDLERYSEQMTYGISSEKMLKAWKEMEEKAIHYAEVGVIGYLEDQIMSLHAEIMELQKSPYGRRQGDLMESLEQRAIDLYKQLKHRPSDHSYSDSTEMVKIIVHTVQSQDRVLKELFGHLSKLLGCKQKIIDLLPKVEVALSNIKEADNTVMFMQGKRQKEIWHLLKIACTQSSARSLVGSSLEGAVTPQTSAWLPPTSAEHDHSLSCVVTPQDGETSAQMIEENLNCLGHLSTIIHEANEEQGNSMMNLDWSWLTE

[17] = target: T4, Inhibitor of nuclear factor kappa-B kinase subunit alpha (Homo sapiens); conditions: at 1 µM
[18] = target: T5, Inhibitor of nuclear factor kappa-B kinase subunit beta (Homo sapiens) (UniProt O14920); conditions: at 0.1 µM
T5 sequence (whole entry): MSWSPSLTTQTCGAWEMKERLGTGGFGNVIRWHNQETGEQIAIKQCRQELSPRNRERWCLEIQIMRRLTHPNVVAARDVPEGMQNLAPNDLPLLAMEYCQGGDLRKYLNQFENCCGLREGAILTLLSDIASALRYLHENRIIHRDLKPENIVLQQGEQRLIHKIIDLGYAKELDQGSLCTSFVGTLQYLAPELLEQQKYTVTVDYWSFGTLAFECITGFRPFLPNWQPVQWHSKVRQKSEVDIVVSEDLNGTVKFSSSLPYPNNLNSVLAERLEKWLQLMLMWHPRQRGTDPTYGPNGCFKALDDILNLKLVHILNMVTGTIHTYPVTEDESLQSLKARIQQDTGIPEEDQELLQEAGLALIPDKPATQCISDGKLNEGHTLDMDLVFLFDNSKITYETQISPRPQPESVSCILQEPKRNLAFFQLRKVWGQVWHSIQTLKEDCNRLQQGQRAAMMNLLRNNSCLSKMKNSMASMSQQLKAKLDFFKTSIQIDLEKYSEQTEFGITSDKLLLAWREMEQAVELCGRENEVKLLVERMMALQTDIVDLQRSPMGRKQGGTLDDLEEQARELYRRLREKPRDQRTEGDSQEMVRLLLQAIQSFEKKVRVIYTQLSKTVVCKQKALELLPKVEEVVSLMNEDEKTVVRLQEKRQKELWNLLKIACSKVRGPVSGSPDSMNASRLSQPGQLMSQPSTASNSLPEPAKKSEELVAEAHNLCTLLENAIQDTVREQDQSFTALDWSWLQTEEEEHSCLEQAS

[19] = target: T5, Inhibitor of nuclear factor kappa-B kinase subunit beta (Homo sapiens); conditions: at 1 µM
[20] = target: T6, Inhibitor of nuclear factor kappa-B kinase subunit epsilon (Homo sapiens) (UniProt Q14164); conditions: at 0.1 µM;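 also: mean inhibition of IKKε reported, from the GSK PKIS dataset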
T6 sequence (whole entry): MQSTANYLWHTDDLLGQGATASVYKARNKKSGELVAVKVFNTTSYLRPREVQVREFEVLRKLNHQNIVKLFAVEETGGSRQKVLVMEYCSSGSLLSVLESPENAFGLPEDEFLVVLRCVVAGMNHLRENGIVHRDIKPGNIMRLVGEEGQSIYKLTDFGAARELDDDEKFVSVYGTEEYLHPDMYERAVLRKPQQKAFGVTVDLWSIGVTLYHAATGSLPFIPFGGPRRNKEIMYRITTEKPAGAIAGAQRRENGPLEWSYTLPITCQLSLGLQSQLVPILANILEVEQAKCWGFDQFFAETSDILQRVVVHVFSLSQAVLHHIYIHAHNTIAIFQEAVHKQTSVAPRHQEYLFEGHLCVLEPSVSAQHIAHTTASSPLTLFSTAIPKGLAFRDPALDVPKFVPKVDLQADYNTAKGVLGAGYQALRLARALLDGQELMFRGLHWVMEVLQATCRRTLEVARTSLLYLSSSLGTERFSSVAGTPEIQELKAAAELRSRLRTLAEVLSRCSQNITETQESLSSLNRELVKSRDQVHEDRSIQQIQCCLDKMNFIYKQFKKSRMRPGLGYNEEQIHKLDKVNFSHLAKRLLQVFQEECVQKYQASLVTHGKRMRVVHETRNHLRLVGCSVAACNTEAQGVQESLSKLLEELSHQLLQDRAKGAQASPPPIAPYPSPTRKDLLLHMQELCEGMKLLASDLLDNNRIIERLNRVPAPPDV

Row | SMILES | inhibition [1] [%] | inhibition [2] [%] | inhibition [3] [%] | inhibition [4] [%] | inhibition [5] [%] | inhibition [6] [%] | inhibition [7] [%] | inhibition [8] [%] | inhibition [9] [%] | inhibition [10] [%] | inhibition [11] [%] | inhibition [12] [%] | inhibition [13] [%] | inhibition [14] [%] | inhibition [15] [%] | inhibition [16] [%] | inhibition [17] [%] | inhibition [18] [%] | inhibition [19] [%] | inhibition [20] [%]
1 | Clc1ccc(-c2nn3ncccc3c2-c2ccnc(Nc3ccccc3)n2)cc1 | 1.71 | -1.15 | -1.1 | 2.48 | 5.33 | 4.92 | 7.17 | -0.39 | 0.11 | 0.81 | -1.12 | -0.19 | 0.98 | 1.72 | 1.08 | -0.83 | 0.14 | -3.05 | -3.62 | 1.23
2 | Nc1nc(-c2ccc(F)cc2)c(-c2ccc3ncccc3n2)s1 | 2.9 | -1.42 | 1.42 | 7.33 | 20.4 | 7.18 | 32.8 | 8.12 | 7.23 | 0.08 | -1.38 | -1.13 | -1.05 | 6.47 | 13 | 2.92 | 5.46 | 5.24 | 4.99 | 6.57
3 | [O-][S+]1CCN(Cc2ccc(-c3ccc4ncnc(Nc5ccc(OCc6cccc(F)c6)c(Cl)c5)c4c3)o2)CC1 | 4.04 | -1.9 | -2.12 | 5.72 | 6.58 | 2.17 | 6.89 | 0.59 | -7.5 | -0.15 | 1.32 | 4.71 | 0.73 | 12.8 | 4.15 | 8.15 | 9.46 | 9.09 | 7.58 | 11.3
4 | COC(=O)Nc1nc2ccc(Oc3ccc(NC(=O)Nc4cccc(Cl)c4)cc3)cc2[nH]1 | 0.02 | -2.58 | -2.98 | -0.11 | 4.1 | -0.7 | 3.93 | 3.19 | -4.1 | 1.12 | -0.57 | 0 | 0 | 4.68 | 1.84 | -0.79 | 6.02 | -0.04 | 1.06 | 4.59
5 | COc1ccc(CNC(=O)c2ccc(-c3cc(-c4nnc(C)o4)ccc3C)cc2)cc1 | 2.59 | 2.79 | 9.14 | 0.29 | -1.87 | -0.28 | -2.1 | 3.82 | 0.88 | 1.51 | -0.2 | 1.04 | 0.14 | 6.07 | 16.4 | 2 | 7.25 | 1.12 | 4.56 | 5.88
6 | CC(=O)Nc1cccc(C#Cc2cncnc2Nc2ccc(OCc3cccc(F)c3)c(Cl)c2)c1 | 1.97 | -1.41 | -3.44 | 1.85 | 1.66 | 2.58 | 0.8 | -0.32 | -1.07 | -0.47 | -1.15 | -0.41 | -2.47 | -0.51 | -4.66 | 3.13 | -2.41 | 2.6 | -1.07 | 0.8
7 | COc1cc(Nc2nccc(Nc3ccc4c(C)n[nH]c4c3)n2)cc(OC)c1OC | 1.69 | -2.15 | -3.51 | 1.57 | 3.03 | 2.45 | 21.3 | 3.96 | 4.89 | -0.37 | 1.98 | -1.28 | 0.88 | 0.37 | 0.29 | 2.2 | -0.92 | 3.27 | 17 | 0.88
